# Test results from PubChem BioAssay (Tox21).
# Where a structure was tested more than once in an assay, its records may differ in their call. Calls of active or inactive are those of the source. Where a call stands in place of a potency, no number is given. Calls follow the shape of the dose curve; as a rule, active = well fitted activation curve with a large enough effect in the repeat runs; inconclusive = weak or mixed curves; inactive = flat fitted curve, though single readings scatter.
# Test: A CellTox Green Cytotoxicity Assay to monitor cytotoxicity in HEK293 cells - 0 hour (AID 1224869); also: nearly all actives have a fitted effect of over 50% in size
# Conditions: CellTox Green fluorescence; series mostly up to 76.8 µM
# From the text: National Center for Advancing Translational Sciences [NCATS]
# NIH Chemical Genomics Center [NCGC]
# U.S. Environmental Protection Agency [EPA]
# National Institutes of Environmental Health Sciences [NIEHS]
# National Toxicology Program [NTP]
# Cell-based models are critical for drug discovery. Determining the natural cytotoxic effects resulting from test compounds is an essential research activity. A CellTox Green Cytotoxicity Assay to monitor cytotoxicity in real time of continues cell culture during 40 hours of the compound treatment was used to screen Tox21 10K library compounds in Hek293 cells. CellTox Green Cytotoxicity Assay is a nonlytic, homogeneous, biofluorescent method to measure cytotoxicity in cell culture after experimental manipulation. The assay system uses a proprietary asymmetric cyanine dye that is excluded from viable cells but preferentially stains the dead cell's DNA. […] Viable cells produce no appreciable increases in fluorescence. Therefore, the fluorescence signal produced by the binding interaction with dead cell DNA is proportional to cytotoxicity.
# The mixture of Hek293 cell suspension and reagents were dispensed at 600cells/6 ul/well in 1536-well tissue culture treated black solid bottom plates using a Multidrop dispenser. After the assay plates were incubated at a 37 C/5% CO2 incubator for 5 hours, 23 nL of compounds dissolved in DMSO, positive and negative controls was transferred to the assay plate by a pintool work station. The plates were incubated at 37 C for 40 hours. The fluorescence intensity were measured at 0h, 8h, 16h, 24h, 32h and 40h time points using ViewLux plate reader during compound treatment.
# Potency is read from the fitted curve at half-maximal effect.
row,Structure (SMILES),Potency
1,[CH3][Sn]([Cl])([Cl])[Cl],inactive
2,Clc1ccccc1-c1nnc(-c2ccccc2Cl)nn1,inactive
3,CSc1nc(NC(C)C)nc(NC(C)C)n1,inactive
4,COc1ccc(C=O)cc1OC,inactive
5,CCOP(=O)(O)OCC (tested in a mixture with another compound),inactive
6,CC(C)(c1ccccc1)c1ccc(O)c(C(C)(C)c2ccccc2)c1,inactive
7,c1ccc2c(c1)Nc1ccccc1S2,inactive
8,C[C@]12CCC(=O)C=C1CC[C@@H]1[C@@H]2CC[C@@]2(C)[C@H]1CC[C@]2(C)O,44 µM (active) and inactive
9,COc1ccc(O)c(C(C)(C)C)c1,inactive
10,O=P(OCCCl)(OCCCl)OCCCl,inactive
11,COc1ccc(CO)cc1,inactive
12,CCN(CC)C(=O)C(C)Oc1cccc2ccccc12 (stereo not given),inactive
13,Cl,inactive
14,CCOC(=O)c1ccccc1N,inactive
15,Cc1cc(Cl)ccc1N=CN(C)C,inactive
16,CC(C)COC(=O)c1ccccc1C(=O)OCC(C)C,inactive
17,CC(C)(c1ccccc1)c1ccc(O)cc1,inactive
18,CCCCOCCOC(C)=O,inactive
19,CC1=C(C(=O)Nc2ccccc2)SCCO1,inactive
20,Clc1cccc(C(Cl)(Cl)Cl)n1,inactive

row,Structure (SMILES),Potency
1,CCNCC,inactive
2,Oc1ccc(Cl)cc1Cc1ccccc1,inactive
3,N#CC(c1ccccc1)c1ccccc1,inactive
4,CNC(=O)CSP(=S)(OC)OC,inactive
5,CCCCCCCC[N+](C)(CCCCCCCC)CCCCCCCC,inactive
6,COP(=O)(NC(C)=O)SC (stereo not given),inactive
7,NN=C(N)N,inactive
8,CC(C)Nc1ccc(Nc2ccccc2)cc1,inactive
9,O=C1CCCO1,inactive
10,OC(c1ccc(Cl)cc1)(c1cncnc1)c1ccccc1Cl (stereo not given),inactive
11,O=C1Nc2ccc(Cl)cc2C(c2ccccc2)=NC1O (stereo not given),inactive
12,CCCCCCCCCc1ccc(O)cc1,inactive
13,CCC(=O)Nc1ccc(Cl)c(Cl)c1,inactive
14,Oc1ccc(Cl)cc1Cl,inactive
15,COP(=S)(OC)Oc1ccc(Sc2ccc(OP(=S)(OC)OC)cc2)cc1,inactive
16,ClC(Cl)(Cl)c1ccccc1,inactive
17,O=C1C(Cl)=C(Cl)C(=O)c2ccccc21,inactive
18,O=NN1CCOCC1,inactive
19,COC(=O)Nc1nc2ccccc2[nH]1,inactive
20,CC[n+]1c(-c2ccccc2)c2cc(N)ccc2c2ccc(N)cc21,inactive
